The target in assay [1] is T1, Inhibitor of nuclear factor kappa-B kinase subunit epsilon (Homo sapiens) (UniProt Q14164).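 Also: reported values are averaged percent inhibition figures against human IKKε.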
T1 sequence (whole entry): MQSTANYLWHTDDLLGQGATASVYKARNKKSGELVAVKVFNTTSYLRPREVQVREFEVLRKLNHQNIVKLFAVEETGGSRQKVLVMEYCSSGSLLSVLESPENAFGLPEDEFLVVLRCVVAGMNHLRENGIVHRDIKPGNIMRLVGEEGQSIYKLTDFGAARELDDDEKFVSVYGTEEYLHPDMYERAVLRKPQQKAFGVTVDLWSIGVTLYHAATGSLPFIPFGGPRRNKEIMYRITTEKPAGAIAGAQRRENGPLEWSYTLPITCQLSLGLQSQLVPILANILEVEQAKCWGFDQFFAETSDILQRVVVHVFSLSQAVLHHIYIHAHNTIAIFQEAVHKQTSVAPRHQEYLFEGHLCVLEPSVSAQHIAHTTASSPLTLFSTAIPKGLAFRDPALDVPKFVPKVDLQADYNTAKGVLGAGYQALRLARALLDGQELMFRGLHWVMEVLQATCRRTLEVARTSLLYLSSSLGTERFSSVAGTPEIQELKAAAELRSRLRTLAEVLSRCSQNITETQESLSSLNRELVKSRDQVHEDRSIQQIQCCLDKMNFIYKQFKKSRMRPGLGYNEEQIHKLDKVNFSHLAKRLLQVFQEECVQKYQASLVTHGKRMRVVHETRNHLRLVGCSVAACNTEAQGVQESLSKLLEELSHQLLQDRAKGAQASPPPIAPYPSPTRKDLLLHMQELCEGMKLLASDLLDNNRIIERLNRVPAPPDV
The conditions noted are these: at 1 µM.

Assay [2] deals with T2, Serine/threonine-protein kinase Nek1 (Homo sapiens) (UniProt Q96PY6).
T2 sequence (whole entry): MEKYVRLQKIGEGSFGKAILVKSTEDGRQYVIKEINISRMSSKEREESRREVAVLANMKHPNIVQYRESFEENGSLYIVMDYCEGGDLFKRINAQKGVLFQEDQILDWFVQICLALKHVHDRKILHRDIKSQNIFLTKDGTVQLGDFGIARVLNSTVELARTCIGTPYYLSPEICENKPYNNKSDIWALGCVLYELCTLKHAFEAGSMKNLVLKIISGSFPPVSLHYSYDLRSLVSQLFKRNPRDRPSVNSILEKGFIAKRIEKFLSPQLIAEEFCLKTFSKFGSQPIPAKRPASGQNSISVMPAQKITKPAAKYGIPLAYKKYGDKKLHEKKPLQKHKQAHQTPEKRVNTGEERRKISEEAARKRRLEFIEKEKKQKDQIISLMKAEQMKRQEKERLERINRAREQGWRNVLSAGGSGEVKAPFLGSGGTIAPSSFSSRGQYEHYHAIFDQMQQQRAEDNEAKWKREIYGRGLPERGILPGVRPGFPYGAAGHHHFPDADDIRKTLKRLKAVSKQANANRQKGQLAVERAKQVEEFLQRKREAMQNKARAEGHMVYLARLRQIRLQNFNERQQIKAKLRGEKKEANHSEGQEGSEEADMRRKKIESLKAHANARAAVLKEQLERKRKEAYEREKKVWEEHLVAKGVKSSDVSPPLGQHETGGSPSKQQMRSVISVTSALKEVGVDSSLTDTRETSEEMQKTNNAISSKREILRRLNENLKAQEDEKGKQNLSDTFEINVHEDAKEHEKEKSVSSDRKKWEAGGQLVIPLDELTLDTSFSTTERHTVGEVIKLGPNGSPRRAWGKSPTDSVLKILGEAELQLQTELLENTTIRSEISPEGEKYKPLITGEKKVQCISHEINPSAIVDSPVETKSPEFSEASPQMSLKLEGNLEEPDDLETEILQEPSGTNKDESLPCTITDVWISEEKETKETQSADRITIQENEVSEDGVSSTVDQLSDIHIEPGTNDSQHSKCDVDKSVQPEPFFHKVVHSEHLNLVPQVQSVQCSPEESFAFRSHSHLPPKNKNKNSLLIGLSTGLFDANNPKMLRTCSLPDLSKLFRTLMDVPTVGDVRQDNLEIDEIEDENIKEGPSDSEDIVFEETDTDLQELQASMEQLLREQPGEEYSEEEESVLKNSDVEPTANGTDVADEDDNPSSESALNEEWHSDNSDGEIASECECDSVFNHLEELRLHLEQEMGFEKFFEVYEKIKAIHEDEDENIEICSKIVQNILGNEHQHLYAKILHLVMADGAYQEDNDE
Particulars: at 0.1 µM.

Assay [3] addresses T2, Serine/threonine-protein kinase Nek1 (Homo sapiens). The conditions noted are these: at 1 µM.
The target of assay [4] is T3, Serine/threonine-protein kinase Nek2 (Homo sapiens) (UniProt P51955).
T3 sequence (whole entry): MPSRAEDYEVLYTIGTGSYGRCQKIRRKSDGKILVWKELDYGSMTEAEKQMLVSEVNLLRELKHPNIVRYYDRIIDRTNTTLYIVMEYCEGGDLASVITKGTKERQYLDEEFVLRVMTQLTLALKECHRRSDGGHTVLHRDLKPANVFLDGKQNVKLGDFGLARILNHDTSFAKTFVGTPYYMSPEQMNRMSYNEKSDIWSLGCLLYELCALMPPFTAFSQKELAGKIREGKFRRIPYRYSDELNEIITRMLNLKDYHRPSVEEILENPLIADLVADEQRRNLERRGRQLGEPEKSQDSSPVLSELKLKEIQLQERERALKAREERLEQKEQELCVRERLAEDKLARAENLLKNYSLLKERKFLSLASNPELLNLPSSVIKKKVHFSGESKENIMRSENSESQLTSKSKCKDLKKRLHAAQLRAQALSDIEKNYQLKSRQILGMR
The conditions noted are these: at 0.1 µM.

The target of assay [5] is T3, Serine/threonine-protein kinase Nek2 (Homo sapiens). The conditions noted are these: at 1 µM.
Assay [6] addresses Serine/threonine-protein kinase Nek6 (Homo sapiens) (UniProt Q9HC98). The conditions noted are these: at 0.1 µM.
For assay [7] the target is unchanged. Particulars: at 1 µM.
The target of assay [8] is Serine/threonine-protein kinase Nek7 (Homo sapiens) (UniProt Q8TDX7). Particulars: at 0.1 µM.
Chain of Serine/threonine-protein kinase Nek7 (Homo sapiens) (Q8TDX7 whole entry, looked up): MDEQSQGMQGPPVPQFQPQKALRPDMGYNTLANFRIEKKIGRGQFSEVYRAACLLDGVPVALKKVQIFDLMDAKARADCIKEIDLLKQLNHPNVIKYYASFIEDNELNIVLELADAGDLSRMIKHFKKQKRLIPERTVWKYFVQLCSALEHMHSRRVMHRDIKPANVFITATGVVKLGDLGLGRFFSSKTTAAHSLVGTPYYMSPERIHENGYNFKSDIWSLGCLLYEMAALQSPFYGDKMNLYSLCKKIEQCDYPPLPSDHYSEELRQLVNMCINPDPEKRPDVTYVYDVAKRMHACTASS
For assay [9] the target is unchanged. The conditions noted are these: at 1 µM.
The target of assay [10] is T4, Serine/threonine-protein kinase Nek9 (Homo sapiens) (UniProt Q8TD19).
T4 sequence (whole entry): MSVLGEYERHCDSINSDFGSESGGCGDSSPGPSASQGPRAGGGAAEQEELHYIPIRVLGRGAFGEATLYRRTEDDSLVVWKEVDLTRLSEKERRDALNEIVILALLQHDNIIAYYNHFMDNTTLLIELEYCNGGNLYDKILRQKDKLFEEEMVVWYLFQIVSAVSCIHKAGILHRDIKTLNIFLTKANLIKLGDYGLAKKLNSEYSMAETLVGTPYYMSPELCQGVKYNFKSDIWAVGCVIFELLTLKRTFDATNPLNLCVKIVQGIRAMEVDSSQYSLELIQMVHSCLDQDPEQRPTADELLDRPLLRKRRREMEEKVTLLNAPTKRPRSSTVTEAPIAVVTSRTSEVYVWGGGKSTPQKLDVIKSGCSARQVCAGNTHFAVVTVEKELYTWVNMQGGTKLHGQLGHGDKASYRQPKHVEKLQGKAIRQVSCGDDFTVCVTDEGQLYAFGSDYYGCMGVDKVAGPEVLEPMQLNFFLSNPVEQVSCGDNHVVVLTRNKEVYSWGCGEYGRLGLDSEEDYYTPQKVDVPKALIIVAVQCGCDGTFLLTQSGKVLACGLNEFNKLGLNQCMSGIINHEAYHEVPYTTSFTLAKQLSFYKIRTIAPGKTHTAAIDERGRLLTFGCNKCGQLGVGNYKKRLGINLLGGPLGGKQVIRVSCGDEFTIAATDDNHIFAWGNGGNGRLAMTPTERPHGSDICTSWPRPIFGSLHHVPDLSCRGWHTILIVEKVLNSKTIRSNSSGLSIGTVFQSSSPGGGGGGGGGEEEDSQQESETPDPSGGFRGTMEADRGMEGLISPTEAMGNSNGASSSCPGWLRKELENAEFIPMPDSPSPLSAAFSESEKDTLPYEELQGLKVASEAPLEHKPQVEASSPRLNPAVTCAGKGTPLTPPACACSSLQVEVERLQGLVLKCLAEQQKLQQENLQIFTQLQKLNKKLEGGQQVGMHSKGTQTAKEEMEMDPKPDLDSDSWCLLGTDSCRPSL
Particulars: at 0.1 µM.

Assay [11] addresses T4, Serine/threonine-protein kinase Nek9 (Homo sapiens). The conditions noted are these: at 1 µM.
Assay [12] addresses Serine/threonine-protein kinase PLK1 (Homo sapiens) (UniProt P53350). Particulars: at 0.1 µM.
Assay [13] has the same target. Particulars: at 1 µM.
Assay [14] deals with T5, Dual specificity protein kinase TTK (Homo sapiens) (UniProt P33981).
T5 sequence (whole entry): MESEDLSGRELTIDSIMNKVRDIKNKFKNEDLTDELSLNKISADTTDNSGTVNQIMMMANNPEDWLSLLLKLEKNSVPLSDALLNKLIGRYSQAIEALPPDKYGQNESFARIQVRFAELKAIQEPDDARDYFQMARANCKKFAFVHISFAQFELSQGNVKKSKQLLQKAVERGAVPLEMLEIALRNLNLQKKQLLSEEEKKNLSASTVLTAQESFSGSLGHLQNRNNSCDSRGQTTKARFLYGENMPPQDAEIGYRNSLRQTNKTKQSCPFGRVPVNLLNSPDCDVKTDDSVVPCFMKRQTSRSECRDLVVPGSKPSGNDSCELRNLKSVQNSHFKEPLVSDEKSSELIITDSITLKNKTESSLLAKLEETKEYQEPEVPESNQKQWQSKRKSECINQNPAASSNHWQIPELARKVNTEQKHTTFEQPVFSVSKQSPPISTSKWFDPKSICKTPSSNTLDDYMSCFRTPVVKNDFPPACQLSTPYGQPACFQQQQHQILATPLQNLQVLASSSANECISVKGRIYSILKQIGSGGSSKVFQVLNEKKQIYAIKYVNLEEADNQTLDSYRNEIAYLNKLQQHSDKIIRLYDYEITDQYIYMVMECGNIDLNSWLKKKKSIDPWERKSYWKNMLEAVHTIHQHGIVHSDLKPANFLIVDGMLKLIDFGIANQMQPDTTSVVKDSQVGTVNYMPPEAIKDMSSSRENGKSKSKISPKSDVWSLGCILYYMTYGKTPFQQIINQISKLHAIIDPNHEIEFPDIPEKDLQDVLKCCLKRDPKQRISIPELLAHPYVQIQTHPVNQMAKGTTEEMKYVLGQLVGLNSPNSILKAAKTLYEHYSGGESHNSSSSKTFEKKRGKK
Particulars: at 0.1 µM.

Assay [15] deals with T6, Receptor-type tyrosine-protein kinase FLT3 (Homo sapiens), P36888 [D835Y].
T6 sequence (whole entry): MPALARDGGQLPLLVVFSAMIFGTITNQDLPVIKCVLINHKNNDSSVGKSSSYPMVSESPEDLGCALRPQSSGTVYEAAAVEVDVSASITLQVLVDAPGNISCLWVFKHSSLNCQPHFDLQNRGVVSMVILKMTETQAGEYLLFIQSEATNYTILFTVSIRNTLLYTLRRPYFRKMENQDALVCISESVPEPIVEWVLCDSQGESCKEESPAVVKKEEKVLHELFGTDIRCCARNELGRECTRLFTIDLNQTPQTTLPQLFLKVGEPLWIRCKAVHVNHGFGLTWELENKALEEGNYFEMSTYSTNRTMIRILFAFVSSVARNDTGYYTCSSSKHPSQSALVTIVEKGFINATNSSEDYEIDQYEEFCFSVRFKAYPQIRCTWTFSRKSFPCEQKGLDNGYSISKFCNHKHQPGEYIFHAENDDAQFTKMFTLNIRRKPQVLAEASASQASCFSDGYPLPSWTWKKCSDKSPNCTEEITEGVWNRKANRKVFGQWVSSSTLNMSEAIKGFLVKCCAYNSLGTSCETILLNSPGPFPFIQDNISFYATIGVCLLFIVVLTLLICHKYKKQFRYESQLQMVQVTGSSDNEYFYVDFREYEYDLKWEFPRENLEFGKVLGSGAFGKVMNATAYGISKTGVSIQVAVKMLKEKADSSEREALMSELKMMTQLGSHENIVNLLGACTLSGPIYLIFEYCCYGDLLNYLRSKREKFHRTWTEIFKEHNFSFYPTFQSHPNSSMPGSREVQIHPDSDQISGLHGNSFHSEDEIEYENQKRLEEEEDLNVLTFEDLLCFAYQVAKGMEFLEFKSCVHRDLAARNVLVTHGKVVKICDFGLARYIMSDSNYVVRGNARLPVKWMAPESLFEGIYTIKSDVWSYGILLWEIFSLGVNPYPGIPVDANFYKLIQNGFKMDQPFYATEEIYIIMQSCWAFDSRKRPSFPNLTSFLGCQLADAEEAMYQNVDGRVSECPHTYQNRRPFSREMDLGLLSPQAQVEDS
The conditions noted are these: at 1 µM.

Assay [16] deals with Vascular endothelial growth factor receptor 3 (Homo sapiens) (UniProt P35916). The conditions noted are these: at 0.1 µM.
Chain of Vascular endothelial growth factor receptor 3 (Homo sapiens) (P35916 whole entry): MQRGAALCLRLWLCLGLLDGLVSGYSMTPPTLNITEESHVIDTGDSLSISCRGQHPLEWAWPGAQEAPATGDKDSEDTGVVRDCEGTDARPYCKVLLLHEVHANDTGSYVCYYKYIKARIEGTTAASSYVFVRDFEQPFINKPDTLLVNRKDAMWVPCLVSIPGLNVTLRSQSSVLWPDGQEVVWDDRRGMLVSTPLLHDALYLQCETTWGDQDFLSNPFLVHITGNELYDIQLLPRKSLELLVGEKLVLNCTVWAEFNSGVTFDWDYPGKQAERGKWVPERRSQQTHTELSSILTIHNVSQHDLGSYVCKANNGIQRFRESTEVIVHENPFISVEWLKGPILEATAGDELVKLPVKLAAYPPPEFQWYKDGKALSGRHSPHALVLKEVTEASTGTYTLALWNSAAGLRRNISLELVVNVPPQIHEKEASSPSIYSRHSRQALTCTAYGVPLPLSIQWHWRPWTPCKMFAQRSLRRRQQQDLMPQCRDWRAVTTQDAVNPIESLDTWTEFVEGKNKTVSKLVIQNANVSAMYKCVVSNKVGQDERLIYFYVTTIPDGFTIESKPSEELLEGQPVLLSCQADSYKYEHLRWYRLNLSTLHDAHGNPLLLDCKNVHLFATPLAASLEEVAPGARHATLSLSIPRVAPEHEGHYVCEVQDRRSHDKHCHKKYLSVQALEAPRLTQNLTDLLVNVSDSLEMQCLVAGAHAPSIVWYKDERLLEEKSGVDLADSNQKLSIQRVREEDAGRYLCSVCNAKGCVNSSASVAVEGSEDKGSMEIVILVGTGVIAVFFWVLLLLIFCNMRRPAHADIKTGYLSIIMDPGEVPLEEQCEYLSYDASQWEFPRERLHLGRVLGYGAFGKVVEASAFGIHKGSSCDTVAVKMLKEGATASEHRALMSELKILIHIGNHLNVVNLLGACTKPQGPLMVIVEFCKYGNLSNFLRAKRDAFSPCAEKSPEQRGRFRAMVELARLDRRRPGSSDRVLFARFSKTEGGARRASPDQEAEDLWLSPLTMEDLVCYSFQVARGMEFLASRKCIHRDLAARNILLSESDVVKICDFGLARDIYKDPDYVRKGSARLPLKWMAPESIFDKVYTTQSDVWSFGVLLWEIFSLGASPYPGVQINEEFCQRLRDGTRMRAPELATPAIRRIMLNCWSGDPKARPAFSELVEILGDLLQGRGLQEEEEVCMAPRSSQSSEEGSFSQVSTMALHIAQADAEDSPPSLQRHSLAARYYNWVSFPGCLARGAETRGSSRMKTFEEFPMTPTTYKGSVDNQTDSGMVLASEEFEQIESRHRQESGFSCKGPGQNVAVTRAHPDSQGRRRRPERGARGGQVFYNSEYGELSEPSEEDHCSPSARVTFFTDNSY
The target is the same in assay [17]. The conditions noted are these: at 1 µM.
In assay [18] the target is Macrophage colony-stimulating factor 1 receptor (Homo sapiens) (UniProt P07333). The conditions noted are these: at 0.1 µM.
Chain of Macrophage colony-stimulating factor 1 receptor (Homo sapiens) (P07333 whole entry): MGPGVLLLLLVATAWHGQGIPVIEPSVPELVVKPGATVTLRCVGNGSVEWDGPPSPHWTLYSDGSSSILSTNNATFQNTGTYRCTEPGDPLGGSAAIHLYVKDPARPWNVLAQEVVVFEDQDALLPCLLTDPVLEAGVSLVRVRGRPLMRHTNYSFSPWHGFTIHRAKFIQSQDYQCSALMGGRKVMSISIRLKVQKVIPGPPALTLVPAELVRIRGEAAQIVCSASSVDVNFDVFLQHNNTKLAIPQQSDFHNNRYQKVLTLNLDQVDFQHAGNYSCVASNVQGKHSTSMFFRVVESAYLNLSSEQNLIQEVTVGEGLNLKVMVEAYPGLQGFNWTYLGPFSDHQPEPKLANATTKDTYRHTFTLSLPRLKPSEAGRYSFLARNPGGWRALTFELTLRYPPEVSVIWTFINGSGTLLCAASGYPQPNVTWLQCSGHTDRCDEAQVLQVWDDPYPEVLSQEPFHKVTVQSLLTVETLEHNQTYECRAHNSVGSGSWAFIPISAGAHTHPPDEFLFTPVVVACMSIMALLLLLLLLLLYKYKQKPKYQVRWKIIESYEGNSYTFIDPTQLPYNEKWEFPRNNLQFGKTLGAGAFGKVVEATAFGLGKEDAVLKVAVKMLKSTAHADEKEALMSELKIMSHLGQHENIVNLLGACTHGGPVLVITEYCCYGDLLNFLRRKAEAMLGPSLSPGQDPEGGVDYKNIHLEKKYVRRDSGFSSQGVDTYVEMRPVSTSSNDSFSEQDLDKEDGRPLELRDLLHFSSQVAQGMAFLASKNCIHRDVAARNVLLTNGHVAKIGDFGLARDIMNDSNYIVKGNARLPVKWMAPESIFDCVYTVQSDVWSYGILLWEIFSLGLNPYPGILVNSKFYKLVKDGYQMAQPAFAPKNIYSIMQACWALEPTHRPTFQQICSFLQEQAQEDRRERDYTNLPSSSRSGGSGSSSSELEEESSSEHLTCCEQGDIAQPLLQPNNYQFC
Assay [19] has the same target. Particulars: at 1 µM.
In assay [20] the target is Tyrosine-protein kinase Fyn (Homo sapiens) (UniProt P06241). The conditions noted are these: at 0.1 µM.
Chain of Tyrosine-protein kinase Fyn (Homo sapiens) (P06241 2-537 limits assumed): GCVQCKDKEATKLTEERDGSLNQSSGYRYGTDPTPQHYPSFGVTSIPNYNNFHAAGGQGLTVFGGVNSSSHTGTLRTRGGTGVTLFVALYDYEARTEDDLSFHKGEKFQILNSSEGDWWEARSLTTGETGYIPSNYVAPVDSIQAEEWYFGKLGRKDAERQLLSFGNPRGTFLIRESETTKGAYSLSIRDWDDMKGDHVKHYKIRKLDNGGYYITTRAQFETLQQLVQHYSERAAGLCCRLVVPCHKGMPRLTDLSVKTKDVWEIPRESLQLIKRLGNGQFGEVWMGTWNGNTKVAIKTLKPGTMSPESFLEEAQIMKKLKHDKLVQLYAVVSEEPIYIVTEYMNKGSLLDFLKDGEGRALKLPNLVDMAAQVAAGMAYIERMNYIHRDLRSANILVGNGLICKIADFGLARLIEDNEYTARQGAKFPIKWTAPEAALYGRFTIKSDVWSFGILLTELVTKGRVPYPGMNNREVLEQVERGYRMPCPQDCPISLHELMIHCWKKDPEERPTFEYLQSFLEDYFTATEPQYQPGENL

By inhibition is commonly meant the drop in the measured response relative to a control, in per cent.

SMILES strings stand for the structures.

Chain of Serine/threonine-protein kinase Nek6 (Homo sapiens) (Q9HC98 whole entry): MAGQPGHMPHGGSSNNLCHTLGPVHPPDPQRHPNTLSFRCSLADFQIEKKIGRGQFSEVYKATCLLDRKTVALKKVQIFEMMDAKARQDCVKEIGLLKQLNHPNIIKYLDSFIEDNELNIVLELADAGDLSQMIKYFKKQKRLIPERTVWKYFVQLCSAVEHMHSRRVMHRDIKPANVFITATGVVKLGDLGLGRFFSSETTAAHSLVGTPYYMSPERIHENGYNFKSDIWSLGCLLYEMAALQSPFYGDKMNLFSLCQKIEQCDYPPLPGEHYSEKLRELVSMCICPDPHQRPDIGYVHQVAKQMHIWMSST
Chain of Serine/threonine-protein kinase PLK1 (Homo sapiens) (P53350 whole entry): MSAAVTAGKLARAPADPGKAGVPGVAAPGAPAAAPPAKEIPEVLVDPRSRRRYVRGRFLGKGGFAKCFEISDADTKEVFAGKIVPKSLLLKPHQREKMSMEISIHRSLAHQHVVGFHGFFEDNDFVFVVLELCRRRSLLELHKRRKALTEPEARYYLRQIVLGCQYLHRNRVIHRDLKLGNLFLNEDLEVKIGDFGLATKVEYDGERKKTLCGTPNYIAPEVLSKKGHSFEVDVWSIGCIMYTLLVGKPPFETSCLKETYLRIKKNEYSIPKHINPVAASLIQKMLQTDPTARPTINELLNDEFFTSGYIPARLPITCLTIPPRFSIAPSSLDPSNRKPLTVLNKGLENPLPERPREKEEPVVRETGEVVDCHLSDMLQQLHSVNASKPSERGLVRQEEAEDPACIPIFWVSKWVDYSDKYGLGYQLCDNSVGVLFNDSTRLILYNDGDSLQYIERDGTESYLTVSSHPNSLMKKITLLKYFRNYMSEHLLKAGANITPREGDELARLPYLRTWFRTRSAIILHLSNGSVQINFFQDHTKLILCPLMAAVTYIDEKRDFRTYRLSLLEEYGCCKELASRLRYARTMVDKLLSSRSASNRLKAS

Regarding `Cn1c(-c2nonc2N)nc2cnccc21`, the inhibition in assay [1] was determined as 6.44%; in [2] it was 1.82%; in assay [3], 3.22%; in assay [4] it was 4.27%; in assay [5], 3.27%; in assay [6], 3.89%. In addition, the inhibition in [7] is -0.49%; in assay [8], 3.76%; in [9] it was 3.15%; in assay [10] it was 12.2%; in assay [11] it was 10.4%; in [12] it was 4.28%. In addition, the inhibition is 5.16% in [13]; 5.36% in assay [14]; 6.27% in assay [15]; 2.31% in [16]; -0.12% in assay [17]; -0.13% in assay [18]. Moreover, the figures for the inhibition in assay [19] and in assay [20] were 4.58% and 1.61%, respectively.
Regarding `CCS(=O)(=O)c1ccc(OC)c(Nc2ncc(-c3cccc(C(C)=O)c3)o2)c1`, the inhibition was 5.1% in assay [1]; 1.59% in assay [2]; 4.9% in [3]; 3.34% in assay [4]; 2.2% in [5]; 3.06% in assay [6]. For the same molecule, the inhibition in assay [7] amounted to 3.18%; in assay [8], 2.79%; in assay [9], 3.24%; in assay [10], 5.45%; in assay [11] it was 3.45%; in [12], 2.42%. The inhibition was found to be 2.98% in [13]; 5.81% in assay [14]; 87.2% in assay [15]; 10.7% in assay [16]; 47.3% in assay [17]; 10.2% in assay [18]. Also, the inhibition in assay [19] is 34.7%; in assay [20], 26.4%.

Source of the values: ChEMBL document CHEMBL1961873, “Compounds: GSK PKIS; Assays: Nanosyn kinase panel” (2012).
